# PubChem BioAssay
# Calls of active or inactive are those of the source.
# Test: small-molecule microarray binders of probe aXIP, primary screen, biochemical, NeuroSMM set, 635/667 nm fluorescence (AID 1119);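 further: probe is the protein aXip251-270 applied at 1 µg/mL to compound-printed slides; binding of probe to printed compounds measured as 667 nm fluorescence plus signal to noise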
# Conditions: higher = more signal, called active from +8 up or from −8 down
row,Structure (SMILES),composite Z-score
1,CC(C)=NO[C@H](C)c1cn([C@@H]2COC[C@H]2O)nn1,-0.679 (inactive)
2,CC(C)=NOC(C)CN1CCCc2nc(C)c(C)cc21 (stereo not drawn),0.672 (inactive)
3,CC#CCOCCC=C1c2ccccc2[C@@H](OC)[C@@H]1C,0.549 (inactive)
4,O=C1[C@H]2[C@H]3[C@H](O)[C@H](O)CC(=NO[C@@H]4O[C@H](CO)[C@@H](O)[C@H](O)[C@H]4O)[C@H]3CC[C@H]2C(=O)N1C[C@@H]1CCCO1,0.274 (inactive)
5,O=C1C[C@H](c2ccccc2)[C@H](c2ccc(Br)cc2)O1,0.372 (inactive)
6,CO[C@H]1COC(=O)CC=C[C@@H](C)COC(=O)[C@H]2CCCN2C(=O)CC=C[C@H]1C,0.297 (inactive)
7,O=C(NN=C1C[C@@H](O)[C@@H](O)[C@@H]2[C@@H]3C(=O)N(Cc4ccccc4)C(=O)[C@@H]3CC[C@H]12)OCc1ccccc1,0.0005 (inactive)

# Test: small-molecule binders of probe aNOTCH3, primary screen, biochemical, small-molecule microarray, 635/667 nm fluorescence (AID 1120);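 further: probe is a biotin-tagged antibody raised against NOTCH3 rather than NOTCH3 protein; score merges spot fluorescence near 667 nm with spot signal to noise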
# Conditions: higher = more signal
row,Structure (SMILES),composite z-score
1,CON=C(C)CCN1CCCCc2nc(C)c(C)cc21,0.245
2,CCOC(=O)[C@H](Cc1ccccc1)NC(=O)CCC1CC(OC(=O)NCc2cccc3ccccc23)CC2(CCCC(COC(=O)NCC3CCCCC3)O2)O1 (stereo partly drawn),0.0713
3,CO[C@H]1COC(=O)CCC[C@H](C)[C@@H](OC)COC(=O)CC=C[C@@H]1C,-0.136
4,C[C@H]1C=CCC(=O)OC[C@H](C)C(=O)N2CCC[C@H]2C(=O)OC1,-0.161
5,CC(=O)OC[C@H]1O[C@H](CCON=C(C)C)C=C[C@@H]1OC(C)=O,-0.0362
6,CC(C)[C@@H](OCc1ccccc1)[C@H](C)C=NO[C@@H](C)c1cn([C@H](CO)Cc2ccccc2)nn1,0.209
7,O=C1C2=CC[C@H]3C(=O)N(C4CCCCC4)C(=O)[C@H]3[C@H]2[C@H](O)[C@@H]2O[C@H]12,-0.199
8,CC(C)(C)N1C(=O)[C@H]2[C@H]3[C@H](O)[C@H](O)CC(=NNC(=O)OCc4ccccc4)[C@H]3CC[C@H]2C1=O,-0.0071
9,CC(C)(C)N1C(=O)[C@H]2[C@H]3[C@H](O)[C@H](O)CC(=NNC(=O)OCc4ccccc4)[C@@H]3CC[C@H]2C1=O,0.073
10,O=C1C2=CC[C@H]3C(=O)N(C[C@@H]4CCCO4)C(=O)[C@H]3[C@H]2[C@H](O)[C@@H]2O[C@H]12,-0.183
11,CO[C@@H]1C=CCC(=O)N[C@@H](C)C(=O)OC[C@@H](NS(=O)(=O)c2ccc(C)cc2)[C@H](C)C=CCC(=O)OC[C@H]1C,-0.0898
12,C[C@@H]1CC[C@@H](C(=O)O)N[C@H]1c1cccc(N2CCOCC2)c1,0.0624
13,CO[C@@H]1COC(=O)[C@@H]2CCCN2C(=O)[C@@H](C)COC(=O)CCC[C@H]1C,0.109
14,O=C1[C@H]2[C@H]3[C@H](O)[C@H](O)CC(=NOC[C@@H](O)COCc4ccco4)[C@@H]3CC[C@H]2C(=O)N1C1CCCCC1,0.149
15,CC(CCC(=O)OC[C@H]1O[C@H](C#Cc2ccccc2)C=C[C@@H]1Oc1ccc(C)cc1)=NO[C@H](C)c1cn([C@@H]2COC[C@H]2O)nn1,-0.0697
16,C[C@H]1CC[C@H]2C(=O)N[C@H](Cc3ccccc3)C(=O)N2[C@@H]1c1ccccc1,-0.177
17,CC(=O)OC[C@H]1O[C@H](CC=NO[C@H](C)c2cn([C@@H]3COC[C@H]3O)nn2)C=C[C@@H]1OC(C)=O,-0.182
18,O=C1CCCC=C1C(O)COCc1ccccc1 (stereo not drawn),-0.154

row,Structure (SMILES),composite z-score
1,COc1ccc(COC(=O)NN=C2C[C@@H](O)[C@@H](O)[C@@H]3[C@@H]4C(=O)N(C5CCCCC5)C(=O)[C@@H]4CC[C@@H]23)cc1,0.289
2,COC(=O)CC=C[C@@H](C)[C@@H](C=NOC[C@@H](O)COCc1ccco1)OC,-0.262
3,O=C1[C@H]2[C@H]3[C@H](O)[C@H](O)CC(=NO[C@@H]4O[C@H](CO)[C@@H](O)[C@H](O)[C@H]4O)[C@@H]3CC[C@H]2C(=O)N1C[C@@H]1CCCO1,-0.243
4,O=C1[C@H]2[C@H]3[C@H](O)[C@H](O)CC(=NOC[C@@H](O)COCc4ccco4)[C@@H]3CC[C@H]2C(=O)N1Cc1ccccc1,0.121
5,CCOC(=O)[C@H](Cc1ccccc1)NC(=O)CCC1CC(OC(=O)NCCc2ccc(F)cc2)CC2(CCCC(COC(=O)NCc3cccc(C(F)(F)F)c3)O2)O1 (stereo partly drawn),0.148
6,O=C1C=C[C@@H](O)[C@@H]2[C@@H]3C(=O)N(C4CCCCC4)C(=O)[C@@H]3CC[C@@H]12,0.0738
7,CCN1C(=O)[C@H]2[C@@H]3C(=CC[C@H]2C1=O)C(=O)[C@H]1O[C@H]1[C@H]3O,-0.0258
8,CCOC(=O)[C@H](Cc1ccccc1)NC(=O)CCC1CC(OC(=O)NCc2ccc3c(c2)OCO3)CC2(CCCC(COC(=O)NCCOc3ccccc3)O2)O1 (stereo partly drawn),0.0636
9,CCN1C(=O)[C@H]2[C@H]3[C@H](O)[C@H](O)CC(=NO[C@H](C)c4cn([C@H](CO)Cc5ccccc5)nn4)[C@@H]3CC[C@H]2C1=O,0.0539
10,COC(OC)[C@@H](C)[C@H](OC)[C@@H](C)[C@H](OC)c1ccccc1,-0.0647
11,CO[C@@H]1COC(=O)[C@H](CCSC)NC(=O)CC=C[C@@H](C)COC(=O)[C@@H]2CCCN2C(=O)CC=C[C@H]1C,0.0306
12,CC(C)=NO[C@H](C)c1cn([C@@H]2COC[C@H]2O)nn1,0.0694
13,CC(C)=NOC(C)CN1CCCc2nc(C)c(C)cc21 (stereo not drawn),0.0482
14,CC#CCOCCC=C1c2ccccc2[C@@H](OC)[C@@H]1C,-0.128
15,O=C1[C@H]2[C@H]3[C@H](O)[C@H](O)CC(=NO[C@@H]4O[C@H](CO)[C@@H](O)[C@H](O)[C@H]4O)[C@H]3CC[C@H]2C(=O)N1C[C@@H]1CCCO1,-0.136
16,O=C1C[C@H](c2ccccc2)[C@H](c2ccc(Br)cc2)O1,-0.182
17,CO[C@H]1COC(=O)CC=C[C@@H](C)COC(=O)[C@H]2CCCN2C(=O)CC=C[C@H]1C,-0.122
18,O=C(NN=C1C[C@@H](O)[C@@H](O)[C@@H]2[C@@H]3C(=O)N(Cc4ccccc4)C(=O)[C@@H]3CC[C@H]12)OCc1ccccc1,-0.118
